# Data taken from ChEMBL document CHEMBL1157539, “Thousands of chemical starting points for antimalarial lead identification” (Nature, 2010).
# System: Plasmodium falciparum
# Test: GSK_TCMDC: Inhibition of Plasmodium falciparum 3D7 in whole red blood cells, using parasite LDH activity as an index of growth. Test compounds present at 2uM
# Format: functional
row,Compound,Inhibition [%]
1,COc1ccc2c(c1C1CCN(CCCCNC(=O)c3ccc(-c4ccc(Cl)cn4)cc3)CC1)CCCC2,90
2,O=C(Nc1ccc(-c2csc(-c3nc4ccccc4[nH]3)c2)cc1)Nc1ccc(F)c(F)c1F,100
3,C=CCC(CC=C)N1C(=O)C(c2ccccc2)(c2ccccc2)N=C1N.O=CO,98
4,Nc1nc(N)c2c(ccc3c2ccn3C2C=CCCC2)n1 (centres undefined),94
5,Clc1ccc(-c2cc(-c3csc(Nc4ccncc4)n3)on2)cc1,100
6,COc1ccc2ncc(F)c(CCN3CC(O)C(CNCc4ccc(F)cc4)C3)c2n1.Cl (centres undefined),93
7,NCc1cccc(-c2ccc3ccnc(N)c3c2)c1,100
8,NC1CCCN(Cc2cccc(-c3cccc(-c4nc5ccccc5[nH]4)c3)c2)C1.O=C(O)C(F)(F)F (centres undefined),100
9,Fc1ccc2[nH]c(-c3ccc(-c4ccc(CN5CCCCC5)cc4)s3)nc2c1.O=C(O)C(F)(F)F,92
10,CC(C)C[C@H](Nc1ccc(C#N)c2ccccc12)C(=O)NC(C)(C)C12CC3CC(CC(C3)C1)C2.O=C(O)C(F)(F)F,96
11,Cc1nc(NC(=N)N)nc2ccc(C(C)(C)C)cc12.Cl,96
12,Oc1cc(Nc2ccnc3cc(-c4ccc(CN5CCCCC5)o4)c(Cl)cc23)c(Cl)cc1F,100
13,COc1ccc2nccc([C@@H](O)CN3CCC(NCCNc4ccccn4)CC3)c2c1.O=C(O)C(=O)O,100
14,Cc1cccc2nc(-c3cccc(-c4ccc(CNCc5ccc(S(C)(=O)=O)cc5)cc4)c3)[nH]c12.O=C(O)C(F)(F)F,100
